High-throughput results: PubChem, National Center for Advancing Translational Sciences (NCATS)
Many of the other results were omitted from the sample, so hits are more common in it than they were.
HTT aggregate: qHTS Multiplex Assay to Identify Dual Action Probes in a Cell Model of Huntington: Aggregate Formation (GFP) | PC12 HttQ103-GFP aggregates, Acumen cytometry, 40 h | Potency, µM (titrated, usually from 46.1 µM), most hits filed as inhibitors | 1.1% of 220,000 active | AID 1688, 2009; further: nearly all actives have a fitted effect of over 60% in size
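Steps: seed 1500 PC12 HTTQ103-GFP cells/well; add tebufenozide, 100 nM final; add compound titration; add ATPLite reagent; quantify GFP aggregates by laser scanning cytometry.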
PINK1 expr mod: A Quantitative High throughput Screen to Identify Chemical Modulators of PINK1 Expression. 0.2% of 410,000 active. Potency, µM (series often up to 76.6 µM), hits mostly activators. PINK1 immunofluorescence, high-content cytometry, 24 h; active means well fitted activation curve with a large enough effect; inconclusive means small, poorly fitted or top-dose-only effect; cell line not stated here; further: nearly all actives have a fitted effect of over 65% in size
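PINK1 protein, normally rapidly degraded, was detected by immunofluorescence after 24 hour compound treatment of a stable cell line. Titration data (5 concentrations) came from laser-scanning cytometry, with CCCP-treated wells as controls.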
HTT ATP protect: qHTS Multiplex Assay to Identify Dual Action Probes in a Cell Model of Huntington: Cytoprotection (ATP) | PC12 HTT-Q103 induced, cytoprotection, ATP luminescence, 40 h | Potency, µM (top dose mostly 56.4 µM), hits mostly activators | 0.14% of 230,000 active | AID 1471, 2008; further: nearly all actives have a fitted effect of over 45% in size
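Readout: ATPlite luminescence (ATP level). Model: stable PC12, inducible Htt exon1 Q103-GFP. Inducer: tebufenozide, 100 nM final. Compounds: dose series. No G418 in medium.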
TSG101-PTAP inh: qHTS Assay for Iinhibitors of HIV-1 Budding by Blocking the Interaction of PTAP/TSG101; Tumor susceptibility gene 101 protein (Homo sapiens), Q99816; Fluorescence polarization, FITC-PTAP peptide / Tsg101 binding; Potency, µM (highest dose often 115 µM), usual class: inhibitors; 340,000 tested, under 10 active; AID 493005, 2010; active means well fitted inhibition curve with a large enough effect in the main read-out, with a control signal flat, not every such curve was filed as active; inconclusive means small, poorly fitted or top-dose-only effect, or effect the other way, or a change in a side signal; inactive means no such curve, though single readings can be large or run the other way
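Tsg101 binding domain (10 uM final) was mixed with compound and a FITC-labeled PTAP peptide (50 nM final) in HEPES pH 7.5 buffer with NaCl, Tween 20, EDTA and TCEP; fluorescence polarization was read after 20 min at r.t.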
Anesthetic bind: qHTS Assay for Identification of Novel General Anesthetics. Ferritin light chain (Equus caballus), P02791. apoferritin/1-aminoanthracene competitive binding, fluorescence. Potency, µM (titrated, usually from 77.5 µM), actives largely listed as inhibitors. 0.074% of 350,000 active; further: nearly all actives have a fitted effect of over 20% in size
Target sequence (P02791 2-175 limits assumed): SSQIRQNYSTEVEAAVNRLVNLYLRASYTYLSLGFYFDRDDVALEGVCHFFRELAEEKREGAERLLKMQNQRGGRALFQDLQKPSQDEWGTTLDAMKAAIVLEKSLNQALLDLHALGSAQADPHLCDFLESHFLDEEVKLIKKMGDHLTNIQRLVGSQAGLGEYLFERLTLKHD
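In PBS, apoferritin at 10 uM is loaded with 1-AMA from a 50% saturated solution. After 10 min of compound exposure at ambient temperature, reduced 535 nm fluorescence indicates probe displacement.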
Epigenetic derep: Quantitative High-Throughput Screen for Regulators of Epigenetic Control; murine LDR cells, GFP reporter derepression, 30 h; Potency, µM (titrated, usually from 53.9 µM), most hits filed as activators; 0.2% of 280,000 active; AID 1865, 2009; further: nearly all actives have a fitted effect of over 60% in size
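In this reporter-derepression format, murine cells bearing a silenced integrated CMV-GFP locus incubate with test compound (30 h, 37 C), then are washed and imaged; fluorescent objects of 20–120 um count as induced cells.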
Numbers stand for hits; i = inactive; ? = inconclusive; nt = no result shown; ! = a repeat was not active; [ ] = remark or other dose. Unless noted, the call rests on the fitted dose curve; in most records, active means well fitted curve in the direction sought with a large enough effect; inconclusive means small, poorly fitted or top-dose-only effect, or another doubt; inactive means no such curve, though single readings can be large; an effect the other way counts as inactive or inconclusive.

SMILES	HTT aggregate	PINK1 expr mod	HTT ATP protect	TSG101-PTAP inh	Anesthetic bind	Epigenetic derep
COc1ccccc1C(=O)N(Cc1cc2cccc(C)c2nc1N1CCC(O)CC1)C1CC1	nt	i	nt	nt	nt	nt
COc1ccc(NC(=O)C2CC23CCN(Cc2cccc4ncccc24)CC3)cc1Cl (centres undefined)	nt	i	nt	nt	nt	nt
CCOC(=O)Cn1cnc2c(cnn2-c2ccccc2)c1=O	nt	i	nt	i	i	nt
OCc1nc2ccccc2n1Cc1c(F)cccc1Cl	i[9.22 µM]	i	i[10 µM]	i	i	i
O=C(c1ccc(F)c(F)c1)N1CCOc2ccc(CN3CCN(CCO)CC3)cc2C1	nt	i	nt	nt	nt	nt
CCN(CC)c1ccc(Nc2nc(N3CCOCC3)c3ccccc3n2)cc1	7.9µM	i	i	i	?	i
O=C(Cc1ccccc1)c1ccc(O)cc1O	nt	i	nt	i	nt	nt
Cc1[nH]c2ccccc2c1/C=N/NC(=O)C1CC1(c1ccccc1)c1ccccc1 (centres undefined)	13µM	i	i[10 µM]	i	i	i
Cc1ncc2c(c1CNS(=O)(=O)N(C)C)CCN(C(=O)c1[nH]c3ccc(Cl)cc3c1C)C2	nt	i	nt	nt	nt	nt
O=C(CNc1ccc(C(F)(F)F)cc1)Nc1cccc(S(=O)(=O)N2CCCCC2)c1	nt	44.7µM	nt	nt	nt	nt
Cc1cc(N2CCN(c3ccccc3)CC2)n2ncnc2n1	i[9.22 µM]	i	i[10 µM]	i	i	i
COc1ccc(C(=O)c2sc3nc(-c4ccc(C)cc4)cc(C(F)(F)F)c3c2N)cc1	nt	i	nt	nt	i	1µM
O=S(=O)(Nc1ccc(-c2csc(-c3ccccc3)n2)cc1)c1ccc(F)cc1	i	i	i[10 µM]	i	i	i
COc1ccc(OCc2cc(-c3ccc(Cl)cc3)no2)cc1	i	i	i[10 µM]	i	i	i
CN(C)c1nc(-c2ccccn2)nnc1-c1ccccc1	i[9.22 µM]	i	i	i	i	i
O=C(NCc1ccco1)c1nc2c(nnn2Cc2cccc(Cl)c2)c(=O)[nH]1	i	i	4.47µM	i	i	i
C/C(=N\NC(=O)CSCc1ccc([N+](=O)[O-])cc1)c1ccccc1	i	i	i	i	?	i
CN(C)c1ccc(/C=C/c2ccc3c4ccccc4ccc3[n+]2-c2ccccc2)cc1	3.98µM	8.91µM!	i[10 µM]	i	?	i
c1ccc(C2=Nn3c(nnc3-c3ccncc3)SC2)cc1	10µM	i	25.1µM	i	i	i
O=C(CSc1nc(-c2ccco2)cc(C(F)(F)F)n1)Nc1ccccc1C(F)(F)F	?	nt	3.16µM	i	i	i
N#Cc1c(C(F)(F)F)cc(-c2cccs2)nc1SCC(=O)Nc1cccc(Br)c1	nt	i	nt	nt	i	10µM
CC(=O)c1cc2c(cc1NS(=O)(=O)c1ccccc1)OCO2	i[9.22 µM]	i	i	i	i	i
O=C(NC1CCCCC1)C(c1cccnc1)N(C(=O)CCl)c1ccc(F)cc1 (centres undefined)	6.3µM	i	i[10 µM]	i	i	i
CC(C)Nc1ncnc2c1cnn2-c1ccc(Cl)cc1	22µM	i	i[10 µM]	i	i	i
COc1ccc(Cc2c(-c3ccc(C)cc3)nc3ccc(Cl)cn23)c(C)c1	nt	32µM	nt	nt	nt	nt
SMILES	HTT aggregate	PINK1 expr mod	HTT ATP protect	TSG101-PTAP inh	Anesthetic bind	Epigenetic derep
COc1ccc2sc(NCc3ccccc3)nc2c1	nt	i	nt	i	?	nt
CC[n+]1c(/C=C/Nc2ccccc2)sc2ccccc21	11.2µM	i	i	i	i	i
O=C(Nc1ccc(Cl)cc1)C1CCN(c2nc3ccccc3n3cccc23)CC1	nt	i	nt	nt	i	i
CC1CC(C)CN(S(=O)(=O)c2ccc(C(=O)NCCCn3ccnc3)cc2)C1 (centres undefined)	7.94µM	i	i	i	i	i
COCCn1nc2cc(C(=O)NCc3cc(C(F)(F)F)cc(C(F)(F)F)c3)ccc2c1OC	i	i	0.71µM	nt	i	i
COc1cc2c(cc1OC)CN(Cc1nc3ccsc3c(=O)[nH]1)CC2	4µM	i	i[10 µM]	i	i	i
COc1cc(/C=C/c2[nH]c(=O)[nH]c(=O)c2[N+](=O)[O-])ccc1OCCC(C)C	?	i	13µM	?	i	i
